Among all 400,000 compounds or so, about 2,100 (0.53%) were called active. Another 14% or so got no clear call; they are omitted. The rule behind the calls is not given here. The entries come from a sample that favours actives as a whole.
Target: Ataxin-2 (Homo sapiens) (UniProt Q99700)
Experiment: qHTS for Inhibitors of ATXN expression.
Type: functional

Chain of Ataxin-2 (Homo sapiens) (Q99700 whole entry): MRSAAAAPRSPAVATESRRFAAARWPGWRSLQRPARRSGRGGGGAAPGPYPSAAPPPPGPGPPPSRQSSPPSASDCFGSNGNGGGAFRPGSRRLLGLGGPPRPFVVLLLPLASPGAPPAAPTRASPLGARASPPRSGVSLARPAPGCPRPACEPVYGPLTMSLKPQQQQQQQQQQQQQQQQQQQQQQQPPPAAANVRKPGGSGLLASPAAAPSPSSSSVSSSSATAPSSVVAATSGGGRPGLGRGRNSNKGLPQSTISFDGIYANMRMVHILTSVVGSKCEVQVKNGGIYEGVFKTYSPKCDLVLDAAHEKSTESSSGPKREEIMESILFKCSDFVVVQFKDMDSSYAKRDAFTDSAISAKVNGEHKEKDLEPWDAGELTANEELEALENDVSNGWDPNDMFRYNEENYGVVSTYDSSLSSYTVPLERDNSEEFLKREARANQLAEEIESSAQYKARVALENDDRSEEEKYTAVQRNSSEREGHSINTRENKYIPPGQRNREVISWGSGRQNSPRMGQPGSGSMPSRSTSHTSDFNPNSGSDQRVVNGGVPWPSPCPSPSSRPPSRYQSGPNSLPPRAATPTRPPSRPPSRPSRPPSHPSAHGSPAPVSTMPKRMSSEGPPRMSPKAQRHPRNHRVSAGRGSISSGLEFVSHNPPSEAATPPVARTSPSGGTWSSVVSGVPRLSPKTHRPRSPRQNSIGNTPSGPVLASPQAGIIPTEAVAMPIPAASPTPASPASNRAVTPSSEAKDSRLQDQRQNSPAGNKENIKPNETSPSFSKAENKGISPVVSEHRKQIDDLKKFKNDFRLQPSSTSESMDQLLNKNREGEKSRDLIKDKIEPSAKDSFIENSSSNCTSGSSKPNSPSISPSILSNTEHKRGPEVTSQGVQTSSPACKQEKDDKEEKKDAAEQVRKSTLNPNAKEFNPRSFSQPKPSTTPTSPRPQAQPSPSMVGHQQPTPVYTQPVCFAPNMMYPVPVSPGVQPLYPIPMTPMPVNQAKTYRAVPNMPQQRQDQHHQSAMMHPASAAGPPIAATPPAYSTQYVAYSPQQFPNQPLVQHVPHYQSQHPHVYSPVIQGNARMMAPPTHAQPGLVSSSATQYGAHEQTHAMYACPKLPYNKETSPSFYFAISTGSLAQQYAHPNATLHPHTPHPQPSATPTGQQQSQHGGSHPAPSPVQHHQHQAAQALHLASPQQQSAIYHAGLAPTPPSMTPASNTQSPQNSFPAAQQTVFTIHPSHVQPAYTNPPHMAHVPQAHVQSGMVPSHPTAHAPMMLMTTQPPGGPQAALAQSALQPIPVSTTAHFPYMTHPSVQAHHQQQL

| Structure (SMILES) | Potency |
| --- | --- |
| CCC(C)c1ccc(S(=O)(=O)N2CCN(C(C)CC(=O)O)CC2)cc1 (stereo not drawn) | inactive |
| Cc1cc(C)c(C(=O)COC(=O)C2CCN(c3ccc(C(F)(F)F)cn3)CC2)c(C)c1 | inactive |
| CCOCCCn1c(=N)c(C(=O)NC2CCCC2)cc2c(=O)n3cc(C)ccc3nc21 | inactive |
| Cc1ccc(C2C=C(c3ccc4c(c3)OCO4)Nc3ncnn32)cc1 (stereo not drawn) | inactive |
| Cc1ccc(-c2nn3c(C)nnc3s2)cc1NC(=O)c1ccc(-c2ccc(Cl)cc2Cl)o1 | 8.91 µM (active) |
| CC(C)NC(=O)N1c2ccccc2Sc2ccccc21 | inactive |
| CC1(C)CC(=O)c2cnc(N3CCc4ccccc43)nc2C1 | inactive |
| Cc1cccc(NC(=O)NNC(=O)c2cc3ccccc3cc2O)c1C | inactive |
| COc1ccc([C@H]2C[C@H](O)[C@@H](n3cc(-c4ccc(F)cc4)nn3)CN2CC2CCCCC2)cc1 | 39.8 µM (active) |
| O=C(CSc1nnc(NC(=O)C2CC2)s1)NCc1cccs1 | inactive |
| Cn1c(C(=O)NCCN2CCOCC2)cc2c(=O)n3ccccc3nc21 | inactive |
| O=C(/C=C/c1ccc([N+](=O)[O-])cc1)c1ccccc(=O)c1O | 13.4 µM (active) |
| Cc1ccc(C2=CC(c3c(F)cccc3Cl)n3ncnc3N2)cc1C (stereo not drawn) | inactive |
| Brc1cccc(OCCN2CCc3ccccc3C2)c1 | inactive |
| c1cn2c(NC3CCCCC3)c(-c3ccc(SC4CCCCC4)cc3)nc2cn1 | inactive |
| COc1ccc(C(=O)/C=C/c2ccc(O)cc2)c(O)c1CC=C(C)C | 39.8 µM (active) |
| CCN(CC)CCCNc1cc(C(F)(F)F)c(C#N)c2nc3ccccc3n12 | inactive |
| COc1ccc(OC)c(NC(=O)CSc2nc3nc(O)cc(O)c3s2)c1 | inactive |
| OCc1ccccc1-c1ccc2nccn2c1 | inactive |
| O=C(Nc1ccc2c(c1)OCO2)c1sc2cc(Cl)ccc2c1Cl | inactive |
| O=C(COc1ccc(Br)cc1)NNC(=O)c1ccc(-n2cncn2)c([N+](=O)[O-])c1 | inactive |
| Cc1noc(C)c1CSCC(=O)Nc1ccc(S(C)(=O)=O)cc1 | inactive |
| COc1ccc(-c2cc(-c3ccc(N)cc3)nc(N)c2C#N)cc1OC | inactive |
| Cc1c(NC(=O)C(C)OC(=O)c2cccc(S(=O)(=O)N3CCOCC3)c2)c(=O)n(-c2ccccc2)n1C (stereo not drawn) | inactive |
| Cc1cccc(NC(c2ccccc2C)c2ccc3ccc(C)nc3c2O)n1 (stereo not drawn) | inactive |
| COCCNC(=O)c1c(N)n(CCCn2ccnc2)c2nc3ccccc3nc12 | inactive |

| Structure (SMILES) | Potency |
| --- | --- |
| COc1ccc(CCNc2ncnc3c2oc2ccccc23)cc1OC | 31.6 µM (active) |
| O=C(c1ccccc1)N1N=C(c2ccccc2)CC1(O)C(F)(F)F (stereo not drawn) | inactive |
| O=C(O)c1ccc(NS(=O)(=O)c2ccc(NC(=O)c3ccccc3Cl)cc2)cc1 | inactive |
| CCN(CC)c1ccc2cc(C(N)=O)c(=O)oc2c1 | inactive |
| Cc1ccccc1/C=C/c1cccc[n+]1C | inactive |
| CSc1nnc(NC(=O)c2nc(S(=O)(=O)Cc3ccccc3)ncc2Cl)s1 | 28.2 µM (active) |
| Cc1cc(C(=O)NNC(=O)c2ccc(C(F)(F)F)cc2)no1 | inactive |
| Cc1c(C)c(C)c(S(=O)(=O)N2CCNCC2)c(C)c1C | inactive |
| CC(=O)Oc1cc2oc(=O)cc(C)c2cc1OC(C)=O | inactive |
| Cc1c(NC(=O)Nc2ccc(Cl)c(Cl)c2)sc(=S)n1C | 39.8 µM (active) |
| Cc1ccc(NC(=O)CN(C)C(=O)COC(=O)c2nccnc2N)cc1 | inactive |
| Cc1c(CCOC(=O)CC23CC4CC(CC(C4)C2)C3)sc[n+]1CC(=O)c1ccccc1 | 29.9 µM (active) |
| C=C(C)COc1ccc(-c2nc(N)ncc2-c2ccc(Cl)cc2)c(O)c1 | 39.8 µM (active) |
| CCCOc1ccc(CN(CCC#N)C(=S)NC(=O)c2ccccc2)cc1 | 39.8 µM (active) |
| COc1ccc2ccccc2c1/C=N/Nc1cccc(C(=O)O)c1 | inactive |
| CCn1c(=O)cc(SCC(=O)N2CCN(c3cc(C)ccc3C)CC2)c2ccccc21 | 35.5 µM (active) |
| COC(=O)c1sc2nc3c(c(-c4cccs4)c2c1N)CCCC3 | inactive |
| COC(=O)Cc1csc(N/C=C2/C(=O)N(c3cccc(C(F)(F)F)c3)C(=O)c3ccccc32)n1 | inactive |
| CCOC(=O)c1cc(-c2ccccc2)nc2nc(N3CCCCC3)sc12 | inactive |
| N=C(N)N/N=C(\c1ccc(F)cc1)c1ccc(C(F)(F)F)cc1 | 5.97 µM (active) |
| CCOC(=O)/C=C/C(=O)Nc1ccc(S(=O)(=O)Nc2nccs2)cc1 | inactive |
| Cc1cccn2c(=O)c3cc(C(=O)NCc4cccnc4)c(=N)n(CC4CCCO4)c3nc12 (stereo not drawn) | inactive |
| CCN(Cc1ccccc1)C(=O)CSc1ccccc1C(=O)O | inactive |
| COc1ccc(O)c(/C=N/NC(=O)CCC(=O)Nc2ccc(F)cc2)c1 | inactive |
| O=C1[C@H](Oc2ccccc2)[C@@H](c2ccccc2)N1c1ccncc1 | 28.2 µM (active) |
| O=c1cc(-c2ccccc2)oc2ccc(O)cc12 | inactive |

| Structure (SMILES) | Potency |
| --- | --- |
| Cc1c(O)c(CN2CCCC2)cc2c3c(c(=O)oc12)CCC3 | inactive |
| CC[C@]1(c2ccccc2OC)ON(c2ccccc2C(F)(F)F)C1=O | 35.5 µM (active) |
| COc1cccc(/C=C/C(=O)Nc2ccccc2N2CCOCC2)c1 | inactive |
| CCOC(=O)c1cc2c(OC)c(OC)ccc2c2ncc(C#N)c(O)c12 | inactive |
| C=C1CC2(CC(c3ccccc3)OC(c3ccccc3)C2)OC1=O (stereo not drawn) | 39.8 µM (active) |
| COCCCNC(=O)/C(C#N)=C/c1c(N2CCN(C)CC2)nc2c(C)cccn2c1=O | inactive |
| COc1cc2ccccc2cc1C(=O)Nc1ccc(O)cc1 | inactive |
| Cc1cccc(NC(=O)CN(C)C(=O)Cc2ccc(-c3ccccc3)cc2)c1C | inactive |
| COC(=O)c1cc2nc(-c3ccc(C)cc3)cc(C(F)(F)F)n2n1 | inactive |
| O=C(O)CN1C(=O)/C(=C\c2cccc(OCc3ccc(Cl)cc3)c2)SC1=S | inactive |
| COc1ccc(CN(C)CC(O)COc2ccc(-c3ccccc3)cc2)cc1OC (stereo not drawn) | 11.2 µM (active) |
| N=c1oc2cc(O)ccc2cc1C(=O)Nc1nc2ccccc2s1 | inactive |
| Cc1ccc(Cn2c(=O)c3ccccc3n3nc(C)cc23)cc1 | inactive |
| CC1CCC(NC(=O)c2nn(C)c3c2CS(=O)(=O)c2ccccc2-3)CC1 (stereo not drawn) | 39.8 µM (active) |
| CN(CCC#N)C(=O)COC(=O)c1c2c(nc3ccccc13)/C(=C\c1ccco1)CC2 | inactive |
| COc1ccc2c(c1)CCC1=C2N=C(S)NC1c1ccc(N(C)C)cc1 (stereo not drawn) | inactive |
| N#Cc1ccccc1NC(=O)CSc1nc(-c2ccccc2)cc(C(F)(F)F)c1C#N | inactive |
| CCc1ccc2c(c1)/C(=C/C(=O)c1cccs1)C(=O)N2 | 20 µM (active) |
| Cc1cccc(N2C(=O)/C(=C\Nc3cc(O)ccc3C)c3ccccc3C2=O)n1 | inactive |
| COC(=O)Cc1c(C)c2ccc(O)c(CNCc3ccc(OC)c(OC)c3)c2oc1=O | inactive |
| C[N+](C)(C)CCC(=O)N1C/C(=C/c2ccccc2)C(=O)/C(=C\c2ccccc2)C1 | 8.44 µM (active) |
| Cc1csc(NC(=O)c2cc(O)nc3ccc(S(=O)(=O)N4CCOCC4)cc23)n1 | inactive |
| CCOCCn1c(CN2CCCC(C)C2)nc2c1c(=O)n(C)c(=O)n2C (stereo not drawn) | inactive |
| Cn1c(C(=O)N2CCOCC2)cc2c(=O)n3ccccc3nc21 | inactive |
| CCCCc1c(-c2ccccc2OC)ncn1C1CCCC1 | 22.4 µM (active) |
| CCCCNc1c(-c2ccc(OC)c(Sc3ccc(OC)cc3)c2)nc2cnccn12 | inactive |

| Structure (SMILES) | Potency |
| --- | --- |
| N#Cc1c(NC(=O)/C=C/C(=O)O)sc2c1CCN(Cc1ccccc1)C2 | inactive |
| OCCN(Cc1ccccc1)C(S)=Nc1ccc(F)cc1 | inactive |
| Cc1ccc(NC(=O)Cn2ncc(Cl)c(Cl)c2=O)cc1S(=O)(=O)N1CCCCC1 | 31.6 µM (active) |
| C[C@H](CO)N1C[C@H](C)[C@@H](CN(C)Cc2ccc(Cl)c(Cl)c2)Oc2c(NC(=O)C3CC3)cccc2C1=O | 28.2 µM (active) |
| O=C(OCCN1C(=O)c2cccc3c(N4CCOCC4)ccc(c23)C1=O)c1ccc(Cl)cc1 | inactive |
| CCCCCCc1cc2cc(-c3nnc(-c4ccccc4O)o3)c(=O)oc2cc1O | inactive |
| CCCCCCNC(=O)O[C@H]1Cn2c(=O)n(CCCCCC)c(=O)n2[C@@H]2CN(S(=O)(=O)c3ccc(C)cc3)C[C@]12O | 25.1 µM (active) |
| O=S(=O)(Nc1nc2n(n1)C(c1ccc(F)cc1)C=C(c1ccccc1)N2)c1ccccc1 (stereo not drawn) | inactive |
| COc1cccc2sc3cc(NCc4ccc(C)o4)ccc3c(=O)c12 | inactive |
| CC(=O)c1cccc(NC(=O)CC2SC(N/N=C/c3ccccc3)=NC2=O)c1 (stereo not drawn) | inactive |
| CCN(CC)CCNC(=O)c1ccc(NC(=O)c2cn(-c3ccccc3)nc2-c2cccs2)cc1 | 39.8 µM (active) |
| O=C1/C(=C\NCc2ccccn2)c2ccccc2C(=O)N1c1ccccc1Cl | inactive |
| COc1ccc(CSc2ncnc3sccc23)cc1F | inactive |
| CN(C)c1ccc(/C=N/NC(=O)c2cccc(N3CCCC3=O)c2)cc1 | inactive |
| Cc1sc2nc(-c3ccccn3)nc(O)c2c1-c1ccccc1 | inactive |
| CCN1CCN(c2nc3c(C)cccn3c(=O)c2/C=C(\C#N)C(=O)NC)CC1 | inactive |
| Cn1nc([N+](=O)[O-])nc1Sc1cccc2cccnc12 | 7.94 µM (active) |
| COCCNC(=O)Cc1c(C)c2c(cc(C)c3c(C)coc32)oc1=O | inactive |
| CCOC(=O)C1=Nc2ccccc2C1=[N+]=[N-] | 39.8 µM (active) |
| CCC(c1ccc(O)c(O)c1)C(CC)c1ccc(O)c(O)c1 (stereo not drawn) | 31.6 µM (active) |
| O=c1cc(-c2ccccc2)c2c(O)cc(O)cc2o1 | inactive |
| CCCS(=O)(=O)c1ccc(COC(=O)c2cccc(NC(=O)C(C)C)c2)cc1 | inactive |
| Cc1nn2c(-c3ccccc3)c(-c3ccccc3)nc2nc1O | inactive |
| COc1ccc(-c2cc(=O)oc3cc(O)ccc23)cc1 | inactive |
| COc1ccc(-c2cc(C(=O)Oc3ccccc3)c3cc(C)ccc3n2)cc1 | 35.5 µM (active) |

From ChEMBL document CHEMBL1201862, “PubChem BioAssay data set” (2004)
